Positions count from the first letter of the chain named.
Tests used:
Assay in all cases: PBM; 200 nM protein, PBS
Details in all cases: dsDNA, one strand shown
HOXC10 [1] = target: HOXC10 (Homo sapiens, UniProt Q9NYD6 254-340)
HOXA2 [2] = target: HOXA2 (Homo sapiens, UniProt O43364 129-215, R185T)
HOXA2 [3] = target: HOXA2 (Homo sapiens, UniProt O43364 129-215, R185K)
HOXC10 [4] = target: HOXC10 (Homo sapiens, UniProt Q9NYD6 254-340, K271E)
PROP1 [5] = target: PROP1 (Homo sapiens, UniProt O75360 56-141)
PROP1 (Homo sapiens, UniProt O75360 56-141), sequence (O75360 56-141): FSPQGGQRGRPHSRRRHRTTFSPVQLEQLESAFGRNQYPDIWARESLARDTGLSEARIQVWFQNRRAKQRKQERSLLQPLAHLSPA

PROP1 [6] = target: PROP1 (Homo sapiens, UniProt O75360 56-141, R99H)
PROP1 (Homo sapiens, UniProt O75360 56-141, R99H), sequence (O75360 56-141 R99H): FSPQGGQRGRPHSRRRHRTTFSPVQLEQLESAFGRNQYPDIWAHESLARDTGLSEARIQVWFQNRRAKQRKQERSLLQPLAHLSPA

PROP1 [7] = target: PROP1 (Homo sapiens, UniProt O75360 56-141, F88S)
PROP1 (Homo sapiens, UniProt O75360 56-141, F88S), sequence (O75360 56-141 F88S): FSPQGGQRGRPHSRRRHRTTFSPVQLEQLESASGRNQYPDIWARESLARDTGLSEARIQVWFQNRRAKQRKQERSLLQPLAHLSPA

HOXA2 [8] = target: HOXA2 (Homo sapiens, UniProt O43364 129-215, Y150S)
HOXA2 (Homo sapiens, UniProt O43364 129-215, Y150S), sequence (O43364 129-215 Y150S): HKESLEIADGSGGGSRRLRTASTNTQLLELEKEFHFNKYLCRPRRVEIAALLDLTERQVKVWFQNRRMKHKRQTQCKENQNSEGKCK

HOXA2 [9] = target: HOXA2 (Homo sapiens, UniProt O43364 129-215)
HOXA2 (Homo sapiens, UniProt O43364 129-215), sequence (O43364 129-215): as the sequence (O43364 129-215 Y150S) above, with S22Y counted along it

HOXD13 [10] = target: HOXD13 (Homo sapiens, UniProt P35453 263-343, T313R)
HOXD13 (Homo sapiens, UniProt P35453 263-343, T313R), sequence (P35453 263-343 T313R): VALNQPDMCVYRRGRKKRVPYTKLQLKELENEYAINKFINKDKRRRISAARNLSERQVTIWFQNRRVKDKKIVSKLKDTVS

HOXD13 [11] = target: HOXD13 (Homo sapiens, UniProt P35453 263-343)
HOXD13 (Homo sapiens, UniProt P35453 263-343), sequence (P35453 263-343): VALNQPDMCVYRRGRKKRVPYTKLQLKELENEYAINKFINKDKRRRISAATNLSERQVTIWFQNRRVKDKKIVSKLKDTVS

HOXD13 [12] = target: HOXD13 (Homo sapiens, UniProt P35453 263-343, T313A)
HOXD13 (Homo sapiens, UniProt P35453 263-343, T313A), sequence (P35453 263-343 T313A): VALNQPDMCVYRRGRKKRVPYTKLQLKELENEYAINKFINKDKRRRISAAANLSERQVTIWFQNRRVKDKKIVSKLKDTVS

HOXC9 = HOXC9 (Homo sapiens, UniProt P31274 178-260, R222W)
HOXC9, sequence (P31274 178-260 R222W): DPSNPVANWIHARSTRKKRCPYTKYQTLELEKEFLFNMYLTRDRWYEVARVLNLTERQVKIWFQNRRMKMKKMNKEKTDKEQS

NKX2-6 [13] = target: T1, NKX2-6 (Homo sapiens, UniProt A6NCS4 118-204)
T1 sequence: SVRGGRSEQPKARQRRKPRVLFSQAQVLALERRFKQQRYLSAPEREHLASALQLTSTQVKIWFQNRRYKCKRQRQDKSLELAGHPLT

NKX2-6 [14] = target: T2, NKX2-6 (Homo sapiens, UniProt A6NCS4 118-204, F151L)
T2 sequence: T1 sequence with F34L

PITX2 = PITX2 (Homo sapiens, UniProt Q99697 72-157)
ALX4 [15] = target: ALX4 (Homo sapiens, UniProt Q9H161 200-286)
ALX4 (Homo sapiens, UniProt Q9H161 200-286), sequence (Q9H161 200-286): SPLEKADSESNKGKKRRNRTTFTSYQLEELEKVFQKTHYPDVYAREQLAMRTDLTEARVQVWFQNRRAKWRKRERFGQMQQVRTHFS

PRRX1 [16] = target: PRRX1 (Homo sapiens, UniProt P54821 80-166, F113S)
PRRX1 (Homo sapiens, UniProt P54821 80-166, F113S), sequence (P54821 80-166 F113S): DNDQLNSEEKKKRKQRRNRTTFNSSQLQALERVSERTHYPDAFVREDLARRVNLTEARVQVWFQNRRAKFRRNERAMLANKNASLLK

ALX4 [17] = target: ALX4 (Homo sapiens, UniProt Q9H161 200-286, Q225E)
ALX4 (Homo sapiens, UniProt Q9H161 200-286, Q225E), sequence (Q9H161 200-286 Q225E): as the sequence (Q9H161 200-286) above, with Q26E counted along it

MSX2 [18] = target: MSX2 (Homo sapiens, UniProt P35548 130-214, R199I)
MSX2 (Homo sapiens, UniProt P35548 130-214, R199I), sequence (P35548 130-214 R199I): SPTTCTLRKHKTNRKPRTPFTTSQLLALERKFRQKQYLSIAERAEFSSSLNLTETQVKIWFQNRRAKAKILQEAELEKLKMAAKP

MSX2 [19] = target: MSX2 (Homo sapiens, UniProt P35548 130-214)
MSX2 (Homo sapiens, UniProt P35548 130-214), sequence (P35548 130-214): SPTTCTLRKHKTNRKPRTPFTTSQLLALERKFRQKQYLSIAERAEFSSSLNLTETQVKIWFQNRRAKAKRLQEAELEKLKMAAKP

MSX2 [20] = target: MSX2 (Homo sapiens, UniProt P35548 130-214, F161Y)
MSX2 (Homo sapiens, UniProt P35548 130-214, F161Y), sequence (P35548 130-214 F161Y): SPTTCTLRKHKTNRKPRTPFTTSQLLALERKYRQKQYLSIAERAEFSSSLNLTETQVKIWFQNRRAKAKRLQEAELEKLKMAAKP

PRRX1 [21] = target: PRRX1 (Homo sapiens, UniProt P54821 80-166)
PRRX1 (Homo sapiens, UniProt P54821 80-166), sequence (P54821 80-166): as the sequence (P54821 80-166 F113S) above, with S34F counted along it

VAX1 [22] = target: VAX1 (Homo sapiens, UniProt Q5SQQ9 86-172)
VAX1 (Homo sapiens, UniProt Q5SQQ9 86-172), sequence (Q5SQQ9 86-172): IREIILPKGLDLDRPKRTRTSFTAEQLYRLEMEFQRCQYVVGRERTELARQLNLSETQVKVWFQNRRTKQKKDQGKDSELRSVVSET

VAX1 [23] = target: VAX1 (Homo sapiens, UniProt Q5SQQ9 86-172, T142I)
VAX1 (Homo sapiens, UniProt Q5SQQ9 86-172, T142I), sequence (Q5SQQ9 86-172 T142I): as the sequence (Q5SQQ9 86-172) above, with T57I counted along it

VAX1 [24] = target: VAX1 (Homo sapiens, UniProt Q5SQQ9 86-172, K157R)
VAX1 (Homo sapiens, UniProt Q5SQQ9 86-172, K157R), sequence (Q5SQQ9 86-172 K157R): as the sequence (Q5SQQ9 86-172) above, with K72R counted along it

ALX3 = ALX3 (Homo sapiens, UniProt O95076 139-225, N203S)
ALX3, sequence (O95076 139-225 N203S): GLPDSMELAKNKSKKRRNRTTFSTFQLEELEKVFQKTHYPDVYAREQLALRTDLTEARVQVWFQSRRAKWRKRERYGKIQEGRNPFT

CRX = CRX (Homo sapiens, UniProt O43186 26-111, R41L)
CRX, sequence (O43186 26-111 R41L): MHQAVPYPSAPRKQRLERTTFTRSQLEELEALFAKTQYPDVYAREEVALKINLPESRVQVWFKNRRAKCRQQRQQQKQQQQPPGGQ

HOXC10 (Homo sapiens, UniProt Q9NYD6 254-340, K271E), sequence (Q9NYD6 254-340 K271E): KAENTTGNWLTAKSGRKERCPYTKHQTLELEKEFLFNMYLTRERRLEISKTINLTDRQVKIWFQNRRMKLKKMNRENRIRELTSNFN
HOXC10 (Homo sapiens, UniProt Q9NYD6 254-340), sequence (Q9NYD6 254-340): as the sequence (Q9NYD6 254-340 K271E) above, with E18K counted along it
HOXA2 (Homo sapiens, UniProt O43364 129-215, R185K), sequence (O43364 129-215 R185K): as the sequence (O43364 129-215 Y150S) above, with S22Y, R57K counted along it
HOXA2 (Homo sapiens, UniProt O43364 129-215, R185T), sequence (O43364 129-215 R185T): as the sequence (O43364 129-215 Y150S) above, with S22Y, R57T counted along it

Sequence: CTGCCCCC
- binding signal (HOXC10 [1]): 9.96 upbm affinity estimate (log intensity, higher = more binding, comparable within an allelic series)
- binding signal (HOXA2 [2]): 6.91 upbm affinity estimate (log intensity, higher = more binding, comparable within an allelic series)
- binding signal (HOXA2 [3]): 9.95 upbm affinity estimate (log intensity, higher = more binding, comparable within an allelic series)
- binding signal (HOXC10 [4]): 9.97 upbm affinity estimate (log intensity, higher = more binding, comparable within an allelic series)
- binding signal (PROP1 [5]): 6.68 upbm affinity estimate (log intensity, higher = more binding, comparable within an allelic series)
- binding signal (PROP1 [6]): 6.59 upbm affinity estimate (log intensity, higher = more binding, comparable within an allelic series)
- binding signal (PROP1 [7]): 6.14 upbm affinity estimate (log intensity, higher = more binding, comparable within an allelic series)
- binding signal (HOXA2 [8]): 10.3 upbm affinity estimate (log intensity, higher = more binding, comparable within an allelic series)
- binding signal (HOXA2 [9]): 7.21 upbm affinity estimate (log intensity, higher = more binding, comparable within an allelic series)

Sequence: CCCGTAAA
- binding signal (HOXD13 [10]): 10.6 upbm affinity estimate (log intensity, higher = more binding, comparable within an allelic series)
- binding signal (HOXD13 [11]): 11.9 upbm affinity estimate (log intensity, higher = more binding, comparable within an allelic series)
- binding signal (HOXD13 [12]): 11.6 upbm affinity estimate (log intensity, higher = more binding, comparable within an allelic series)

Sequence: ATAAAAAT
- binding signal (HOXD13 [10]): 10.7 upbm affinity estimate (log intensity, higher = more binding, comparable within an allelic series)
- binding signal (HOXC9): 11.2 upbm affinity estimate (log intensity, higher = more binding, comparable within an allelic series)

Sequence: CGCTGGGC
- binding signal (NKX2-6 [13]): 9.13 upbm affinity estimate (log intensity, higher = more binding, comparable within an allelic series)
- binding signal (NKX2-6 [14]): 9.22 upbm affinity estimate (log intensity, higher = more binding, comparable within an allelic series)

Sequence: GTCCCGCA
- binding signal (NKX2-6 [13]): 9.41 upbm affinity estimate (log intensity, higher = more binding, comparable within an allelic series)
- binding signal (NKX2-6 [14]): 9.36 upbm affinity estimate (log intensity, higher = more binding, comparable within an allelic series)

Sequence: ACATAAGT
- binding signal (PITX2): 9.71 upbm affinity estimate (log intensity, higher = more binding, comparable within an allelic series)

Sequence: AACCTGCC
- binding signal (PITX2): 7.89 upbm affinity estimate (log intensity, higher = more binding, comparable within an allelic series)

Sequence: AAAGATAT
- binding signal (HOXD13 [11]): 10.8 upbm affinity estimate (log intensity, higher = more binding, comparable within an allelic series)
- binding signal (HOXD13 [12]): 10.9 upbm affinity estimate (log intensity, higher = more binding, comparable within an allelic series)

Sequence: ATGTCTTA
- binding signal (ALX4 [15]): 9.38 upbm affinity estimate (log intensity, higher = more binding, comparable within an allelic series)

Sequence: AGGGCACC
- binding signal (ALX4 [15]): 7.93 upbm affinity estimate (log intensity, higher = more binding, comparable within an allelic series)
- binding signal (PRRX1 [16]): 9.03 upbm affinity estimate (log intensity, higher = more binding, comparable within an allelic series)
- binding signal (ALX4 [17]): 8.09 upbm affinity estimate (log intensity, higher = more binding, comparable within an allelic series)
- binding signal (MSX2 [18]): 9.47 upbm affinity estimate (log intensity, higher = more binding, comparable within an allelic series)
- binding signal (MSX2 [19]): 9.48 upbm affinity estimate (log intensity, higher = more binding, comparable within an allelic series)
- binding signal (MSX2 [20]): 9.58 upbm affinity estimate (log intensity, higher = more binding, comparable within an allelic series)
- binding signal (PRRX1 [21]): 9.28 upbm affinity estimate (log intensity, higher = more binding, comparable within an allelic series)

Sequence: CCACTAAC
- binding signal (ALX4 [15]): 10 upbm affinity estimate (log intensity, higher = more binding, comparable within an allelic series)

Sequence: ATATAGTC
- binding signal (ALX4 [15]): 8.99 upbm affinity estimate (log intensity, higher = more binding, comparable within an allelic series)

Sequence: CCGGGGAA
- binding signal (HOXC10 [1]): 9.93 upbm affinity estimate (log intensity, higher = more binding, comparable within an allelic series)
- binding signal (HOXC10 [4]): 9.99 upbm affinity estimate (log intensity, higher = more binding, comparable within an allelic series)
- binding signal (VAX1 [22]): 7.17 upbm affinity estimate (log intensity, higher = more binding, comparable within an allelic series)
- binding signal (VAX1 [23]): 7.19 upbm affinity estimate (log intensity, higher = more binding, comparable within an allelic series)
- binding signal (VAX1 [24]): 7.27 upbm affinity estimate (log intensity, higher = more binding, comparable within an allelic series)

Sequence: TTAAATAA
- binding signal (HOXC10 [1]): 11.4 upbm affinity estimate (log intensity, higher = more binding, comparable within an allelic series)
- binding signal (HOXC10 [4]): 11.1 upbm affinity estimate (log intensity, higher = more binding, comparable within an allelic series)
- binding signal (ALX3): 8.72 upbm affinity estimate (log intensity, higher = more binding, comparable within an allelic series)

Sequence: TGATGGCA
- binding signal (HOXC10 [1]): 10.7 upbm affinity estimate (log intensity, higher = more binding, comparable within an allelic series)
- binding signal (VAX1 [22]): 9.08 upbm affinity estimate (log intensity, higher = more binding, comparable within an allelic series)
- binding signal (VAX1 [23]): 8.72 upbm affinity estimate (log intensity, higher = more binding, comparable within an allelic series)

Sequence: ATCTAAAC
- binding signal (ALX4 [15]): 9.7 upbm affinity estimate (log intensity, higher = more binding, comparable within an allelic series)

Sequence: ATATTTAG
- binding signal (ALX4 [15]): 10.9 upbm affinity estimate (log intensity, higher = more binding, comparable within an allelic series)

Sequence: AATGGCCT
- binding signal (ALX4 [15]): 10.3 upbm affinity estimate (log intensity, higher = more binding, comparable within an allelic series)

Sequence: TATTAAGA
- binding signal (HOXC10 [1]): 11.2 upbm affinity estimate (log intensity, higher = more binding, comparable within an allelic series)
- binding signal (HOXC10 [4]): 10.9 upbm affinity estimate (log intensity, higher = more binding, comparable within an allelic series)
- binding signal (CRX): 10.6 upbm affinity estimate (log intensity, higher = more binding, comparable within an allelic series)

Reference: paper PMC11006913
